This passage reports Potency and outcome results from PubChem BioAssay (Tox21).

Values joined by “and” are separate entries in the source; they are usually repeats but may differ in a detail not shown here. Identical values can stand only once. Inconclusive results are not listed. Where a structure was tested more than once in an assay, its records may differ in their call. Active and inactive are the calls of the source. Unless noted, the call rests on the fitted dose curve; in most records, active means well fitted curve in the direction sought with a large enough effect in the repeat runs; inconclusive means weak or mixed curves; inactive means no such curve, though single readings can be large; an effect the other way counts as inactive or inconclusive.

Assay [1] is described as follows: qHTS assay to identify small molecule antagonists of the peroxisome proliferator-activated receptor delta (PPARd) signaling pathway - cell viability counter screen (AID 743213). Further: nearly all actives have a fitted effect of over 50% in size. Further: potency means the concentration at half of the fitted maximal effect. The note with it: PPARd-bla HEK293H viability, CellTiter-Glo luminescence, 17 h; series mostly up to 62 µM. In a few lines: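 Cytotoxicity counter screen: CellTiter-Glo luminescence read 30 min after addition, in the same wells as the reporter assay. There, PPARd UAS-bla HEK293H cells (3000/well) were treated 17 h at 37 C with compound and 300 nM L165041.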

Assay [2] can be described thus: qHTS assay to identify small molecule agonists of the farnesoid-X-receptor (FXR) signaling pathway - cell viability counter screen (AID 743218). Further: nearly all actives have a fitted effect of over 45% in size. Further: potency means the concentration at half of the fitted maximal effect. The note with it: FXR-bla HEK293T viability, CellTiter-Glo luminescence, 16 h; series mostly up to 62.6 µM. Put shortly: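 In GeneBLAzer FXR-UAS-bla HEK 293T cells, compounds act for 16 h at 37 C. Cell viability is then scored in the reporter wells by CellTiter-Glo, 30 min at RT, luminescence.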
(In general: In qHTS, concentration-response curves come from the screen itself.)

Assay [3] is described as follows: qHTS assay to identify small molecule antagonists of the farnesoid-X-receptor (FXR) signaling pathway - cell viability counter screen (AID 743221; active means well fitted cell-killing curve with a large enough effect in the repeat runs, not every such curve was filed as active; further: nearly all actives have a fitted effect of over 50% in size; further: potency means the concentration at half of the fitted maximal effect). The note with it: FXR-bla HEK293T viability, CellTiter-Glo luminescence, 16 h; series mostly up to 62.6 µM. Put shortly: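 After a 5 h settling period, FXR-bla HEK 293T cells receive compound and chenodeoxycholic acid (50 uM final) and incubate 16 h at 37 C; CellTiter-Glo luminescence, read after 30 min at room temperature, reports cell viability.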

For assay [4], the target named is Vitamin D3 receptor (Homo sapiens) (UniProt P11473). The assay can be described thus: qHTS assay to identify small molecule agonists of the vitamin D receptor (VDR) signaling pathway (AID 743222; calls by dose curve). The conditions noted are these: HEK293T VDR-UAS-bla, beta-lactamase FRET ratio, 16 h; series mostly up to 63.5 µM. In a few lines: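 Agonist activity measured in VDR-bla reporter cells. Exposure 16 h, 37C, 5% CO2; detection by B/G FRET substrate, 2 h RT.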
Sequence of Vitamin D3 receptor (Homo sapiens) (P11473 whole entry, looked up): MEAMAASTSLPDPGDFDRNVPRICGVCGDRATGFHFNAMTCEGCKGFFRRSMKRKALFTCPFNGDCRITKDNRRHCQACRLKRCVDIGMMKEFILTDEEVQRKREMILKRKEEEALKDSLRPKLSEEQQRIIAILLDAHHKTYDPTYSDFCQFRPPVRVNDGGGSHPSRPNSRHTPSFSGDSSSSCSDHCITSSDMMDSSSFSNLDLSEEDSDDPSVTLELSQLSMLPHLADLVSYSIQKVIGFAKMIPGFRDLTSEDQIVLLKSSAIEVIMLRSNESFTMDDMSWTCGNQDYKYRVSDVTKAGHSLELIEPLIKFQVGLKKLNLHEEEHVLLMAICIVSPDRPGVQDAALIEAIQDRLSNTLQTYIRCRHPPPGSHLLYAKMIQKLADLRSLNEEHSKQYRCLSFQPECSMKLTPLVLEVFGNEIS

Assay [5] has the same target. The assay can be described thus: qHTS assay to identify small molecule antagonists of the vitamin D receptor (VDR) signaling pathway (AID 743223; active means well fitted inhibition curve with a large enough effect in the signal ratio in the repeat runs, not every such curve was filed as active; the % refers to the signal ratio; further: potency means the concentration at half of the fitted maximal effect). The note with it: VDR-UAS-bla HEK293T, beta-lactamase FRET ratio, 16 h; series mostly up to 61 µM. In a few lines: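 Reporter line VDR-bla; stimulus 1alpha,25-(OH)2 vitamin D3, 3 nM final; compound co-addition, 16 h 37C/5% CO2; LiveBLAzer B/G substrate 2 h RT; fluorescence intensity.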

The target of assay [6] is Peroxisome proliferator-activated receptor delta (Homo sapiens) (UniProt Q03181). In words: qHTS assay to identify small molecule antagonists of the peroxisome proliferator-activated receptor delta (PPARd) signaling pathway (AID 743215; active means well fitted inhibition curve with a large enough effect in the signal ratio in the repeat runs, not every such curve was filed as active; the % refers to the signal ratio;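 further: cells stimulated with agonist L165041 at 300 nM final during compound exposure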). The note with it: HEK293H PPARd-UAS-bla, beta-lactamase FRET ratio, antagonist, 17 h; series mostly up to 62 µM. Put shortly: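 Antagonist-mode beta-lactamase reporter screen: HEK293H cells with UAS-bla under PPARd control, stimulated by 300 nM L165041 (final) alongside test compound for 17 h at 37 C, then FRET fluorescence after 2 h substrate incubation.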
Sequence of Peroxisome proliferator-activated receptor delta (Homo sapiens) (Q03181 whole entry, looked up): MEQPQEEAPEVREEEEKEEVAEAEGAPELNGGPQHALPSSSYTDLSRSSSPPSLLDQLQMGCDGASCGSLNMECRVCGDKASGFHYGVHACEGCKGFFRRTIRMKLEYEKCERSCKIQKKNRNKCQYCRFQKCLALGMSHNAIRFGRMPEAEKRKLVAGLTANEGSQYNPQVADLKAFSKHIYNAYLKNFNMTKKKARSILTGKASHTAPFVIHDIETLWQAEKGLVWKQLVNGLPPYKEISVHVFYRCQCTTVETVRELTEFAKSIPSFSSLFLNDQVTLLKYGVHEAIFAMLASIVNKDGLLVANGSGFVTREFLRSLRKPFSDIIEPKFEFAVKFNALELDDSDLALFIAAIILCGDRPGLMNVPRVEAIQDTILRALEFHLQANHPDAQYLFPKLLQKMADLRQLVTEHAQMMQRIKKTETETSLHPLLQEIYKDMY

In assay [7] the target is Bile acid receptor (Homo sapiens) (UniProt Q96RI1). The assay can be described thus: qHTS assay to identify small molecule antagonists of the farnesoid-X-receptor (FXR) signaling pathway (AID 743217; active means well fitted inhibition curve with a large enough effect in the signal ratio in the repeat runs, not every such curve was filed as active; the % refers to the signal ratio). The conditions noted are these: HEK293T FXR-UAS-bla, beta-lactamase ratio, CDCA-stimulated, 16 h; series mostly up to 62.6 µM. In a few lines: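 Beta-lactamase reporter under UAS control in HEK 293T cells; compound exposure 16 h at 37 °C in the presence of chenodeoxycholic acid (50 uM final); signal from B/G FRET substrate after 2 h at room temperature.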
Sequence of Bile acid receptor (Homo sapiens) (Q96RI1 whole entry, looked up): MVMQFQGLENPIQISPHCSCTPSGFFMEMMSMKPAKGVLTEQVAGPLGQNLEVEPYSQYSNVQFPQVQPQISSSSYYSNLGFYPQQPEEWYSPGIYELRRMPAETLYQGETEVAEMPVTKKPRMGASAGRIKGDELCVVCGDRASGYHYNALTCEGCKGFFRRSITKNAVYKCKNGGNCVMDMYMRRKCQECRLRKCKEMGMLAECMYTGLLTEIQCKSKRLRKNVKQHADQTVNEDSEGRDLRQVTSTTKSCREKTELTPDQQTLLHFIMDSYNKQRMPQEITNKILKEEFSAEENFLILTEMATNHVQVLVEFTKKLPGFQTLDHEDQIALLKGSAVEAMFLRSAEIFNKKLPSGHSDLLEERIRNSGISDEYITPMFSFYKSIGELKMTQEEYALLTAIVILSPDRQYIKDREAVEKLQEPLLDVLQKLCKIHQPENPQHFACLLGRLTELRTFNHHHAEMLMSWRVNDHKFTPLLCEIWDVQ

Assay [8] shares this target. The assay can be described thus: qHTS assay to identify small molecule agonists of the farnesoid-X-receptor (FXR) signaling pathway (AID 743220; active means well fitted activation curve with a large enough effect in the signal ratio in the repeat runs, not every such curve was filed as active; the % refers to the signal ratio). The conditions noted are these: HEK293T FXR-UAS-bla, beta-lactamase FRET ratio, 16 h; series mostly up to 62.6 µM. In a few lines: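 Beta-lactamase reporter under UAS control in GeneBLAzer FXR HEK 293T cells (5000/well) measured with LiveBLAzer FRET substrate after 2 h at room temperature. Compound exposure lasted 16 h at 37C.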

Assay [9] deals with Peroxisome proliferator-activated receptor delta (Homo sapiens) (UniProt Q03181). The assay can be described thus: qHTS assay to identify small molecule agonists of the peroxisome proliferator-activated receptor delta (PPARd) signaling pathway (AID 743212; calls by dose curve). The conditions noted are these: HEK293H PPARd-UAS-bla, beta-lactamase FRET ratio, 17 h; series mostly up to 62.6 µM. In a few lines:
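GeneBLAzer PPARd UAS-bla HEK293H cells (beta-lactamase reporter under UAS control), plated and rested 5 h at 37 C, then exposed to compounds in DMSO at 37 C; LiveBLAzer B/G FRET substrate added, 2 h room temperature, fluorescence read.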

For the molecule `NC(=O)NNc1ccccc1`, the Potency result in assay [1], in assay [2], in assay [3], in assay [4] and in [5] was “inactive” in each case.
On to `CCOC(=O)/C=C\C(=O)OCC`, for which the Potency entry in assay [1], in assay [2], in assay [3], in assay [4] and in assay [5] was “inactive” in each case. Besides, in [6], the outcome was inactive.
Regarding `CNC[C@H](O)[C@@H](O)[C@H](O)[C@H](O)CO`, the Potency entry in assay [1], in assay [2], in [3], in [4] and in assay [5] was “inactive” throughout. The result in assay [6], in assay [7] and in assay [8] was inactive.
Take `CC(C)(C)C1CCC(O)CC1` (stereo unspecified): the outcome in assay [9] and in assay [6] was inactive. In addition, the Potency result in assay [1], in assay [2], in [3], in assay [4] and in assay [5] was “inactive” in each case.
Take `CC#C[C@]1(O)CC[C@H]2[C@@H]3CCC4=CC(=O)CCC4=C3[C@@H](c3ccc(N(C)C)cc3)C[C@@]21C`: the Potency result in [1] and in assay [3] was “inactive” in each case.
On to `CCCCCCCCC`, for which the result in assay [9] and in [6] was inactive. The Potency entry in assay [1], in assay [2], in assay [3], in assay [4] and in [5] was “inactive” each time.
Regarding `CN(CCOc1ccc(CC2SC(=O)NC2=O)cc1)c1ccccn1` (stereo unspecified), the Potency result in [1], in assay [2] and in assay [3] was “inactive” throughout. For the same molecule, the result in [7] and in [8] was inactive.
For `ClC1=C(Cl)C(Cl)(Cl)C(Cl)=C1Cl`, the outcome in [9] and in [6] was inactive. For the same molecule, the Potency entry in [1], in assay [2], in assay [3], in assay [4] and in [5] was “inactive” in each case.
Consider `CCCCCCCCCC(=O)O`, for which the Potency result in assay [1], in [2], in assay [3], in [4] and in [5] was “inactive” throughout. In assay [6], the result was inactive.
On to `CCCCCCC(C)(C)S`, for which the Potency result in [1], in assay [2] and in assay [3] was “inactive” in each case. Further, the outcome in assay [7] and in [8] was inactive.
Regarding `CCCCCCOC(C)=O`, the Potency result in [1], in assay [3] and in [4] was “inactive” throughout. Further, the result in assay [6], in assay [7] and in [8] was inactive. Moreover, in [2], the Potency entry is “inactive and 24.5 µM (active)”.
Regarding `C=CC(=O)OCCCCCCCC(C)C`, the Potency result in assay [1], in assay [2], in assay [3], in assay [4] and in [5] was “inactive” in each case. The result in [6], in [7] and in assay [8] was inactive.
As to `O=S(=O)(Oc1ccc(Cl)cc1Cl)c1ccccc1`, the outcome in assay [9] and in assay [6] was inactive. For the same molecule, the Potency entry in assay [1], in assay [2], in [3], in assay [4] and in assay [5] was “inactive” in each case.
Turning to `CCCCCCCCCCCCN`, the result in [9] and in [6] was inactive. Further, the Potency result in [1] is “inactive and 49 µM (active)”; in assay [2] it was “inactive and 43.6 µM (active)”; in assay [3], “inactive and 49 µM (active)”.
On to `COC(=O)c1ccccc1O`, for which the Potency entry in [1], in assay [2], in assay [3], in assay [4] and in assay [5] was “inactive” throughout. Also, the result in assay [6] was inactive.
Regarding `C=C(C#N)C(=O)OCC`, the result in [9] was inactive. In addition, the Potency result in assay [1], in assay [2] and in [3] was “inactive” in each case.
Consider `CN(C)c1ccc(C(=N)c2ccc(N(C)C)cc2)cc1`, for which the Potency result in [1], in assay [2], in assay [3] and in [4] was “inactive” in each case. Further, the Potency in assay [5] is 5.93 µM (active).
Take `CC1(C)O[C@@H]2C[C@H]3[C@@H]4C[C@H](F)C5=CC(=O)CC[C@]5(C)[C@H]4[C@@H](O)C[C@]3(C)[C@]2(C(=O)CO)O1`: the Potency entry in [1], in [2], in assay [3], in assay [4] and in assay [5] was “inactive” each time. In addition, the result in assay [6] was inactive.
Take `C=C(C)C(=O)OCCCCCC`: in assay [9], the result was inactive. Further, the Potency result in assay [1], in assay [2], in assay [3], in assay [4] and in [5] was “inactive” in each case.
`CC(C)(N=C=O)c1cccc(C(C)(C)N=C=O)c1`: the result in assay [9] and in assay [6] was inactive. For the same molecule, the Potency result in [1], in assay [3], in assay [4] and in [5] was “inactive” each time.
As for `CC(=O)[C@@]1(O)CC[C@H]2[C@@H]3CCC4=CC(=O)CC[C@]4(C)[C@H]3CC[C@@]21C`, the Potency result in assay [1], in assay [2] and in [3] was “inactive” in each case.
As for `OCCOCCOCCOCCO`, the result in [9] and in assay [6] was inactive. The Potency result in assay [1], in assay [2], in [3], in assay [4] and in assay [5] was “inactive” throughout.
Regarding `CCCCC(CC)COC(C)=O` (stereo unspecified), the Potency entry in [1], in assay [2], in assay [3], in assay [4] and in assay [5] was “inactive” each time. For the same molecule, in assay [6], the outcome was inactive.
Consider `CS(=O)(=O)Nc1ccc([N+](=O)[O-])cc1Oc1ccccc1`, for which the Potency result in [1], in assay [2], in assay [3], in assay [4] and in [5] was “inactive” throughout.
Regarding `Cc1cc(O)c2c(c1)C(=O)c1cc(O)cc(O)c1C2=O`, the Potency result in assay [1] and in assay [3] was “inactive” in each case.
Regarding `COC(=O)Nc1nc2ccc(Sc3ccccc3)cc2[nH]1`, the Potency entry in assay [1], in assay [2], in assay [3] and in [4] was “inactive” in each case.
As to `CC(=O)CCc1ccccc1`, the Potency result in assay [1], in [2], in assay [3], in [4] and in assay [5] was “inactive” each time.
Turning to `NCCc1ccc(O)c(O)c1`, the Potency result in [1], in assay [2], in assay [3], in assay [4] and in assay [5] was “inactive” each time. Besides, the result in assay [7] and in assay [8] was inactive.
Regarding `OC[C@@H](O)[C@H](O)[C@H](O)[C@@H](O)CO`, the Potency result in assay [1], in assay [2], in assay [3], in assay [4] and in [5] was “inactive” throughout.
As to `Nc1nc2ncc(CNc3ccc(C(=O)N[C@@H](CCC(=O)O)C(=O)O)cc3)nc2c(=O)[nH]1`, the outcome in assay [9] and in assay [6] was inactive. In addition, the Potency entry in assay [1], in [2], in assay [3] and in assay [4] was “inactive” each time.
With `Clc1cc(Cl)c(Cl)cc1Cl`, the outcome in assay [9] and in assay [6] was inactive. Also, the Potency entry in assay [1], in assay [2] and in assay [3] was “inactive” throughout.
In the case of `C[C@@H](O)[C@H]1C(=O)N2C(C(=O)O)=C(S[C@@H]3CN[C@H](C(=O)N(C)C)C3)[C@H](C)[C@H]12`, the Potency result in assay [1], in assay [2], in [3], in assay [4] and in assay [5] was “inactive” each time.
On to `C[C@@H]1O[C@@H](OC[C@H]2O[C@@H](Oc3c(-c4ccc(O)c(O)c4)oc4cc(O)cc(O)c4c3=O)[C@H](O)[C@@H](O)[C@@H]2O)[C@H](O)[C@H](O)[C@H]1O`, for which the Potency result in assay [1], in [2], in assay [3], in assay [4] and in assay [5] was “inactive” throughout. In addition, the result in assay [6] was inactive.
For `Oc1ccc2ccccc2c1N=Nc1ccccc1`, the Potency entry in [1], in assay [2] and in assay [3] was “inactive” in each case. In addition, the outcome in assay [7] and in [8] was inactive.
In the case of `CCCCCCCCCCCCOCC1CO1` (stereo unspecified), the Potency result in [1], in [2], in assay [3] and in [4] was “inactive” each time. In addition, the outcome in [6], in [7] and in [8] was inactive.
